Where “and” joins values, the source holds several entries; their conditions need not be identical. Identical values can stand only once. Some structures have more than one record in an assay (separate samples or runs), and their calls can disagree. Calls of active or inactive are those of the source. Rule for the calls: active = hit-call score of the fitted dose curve at least 0.9, where 1 is the maximum; inactive = score below 0.9.
Legend:
[1] = BSK_KF3CT_SRB: Viability Assessment in the BioMAP Diversity Plus: KF3CT Assay (AID 2283069); conditions: primary human keratinocytes with fibroblasts;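 note: total protein by sulforhodamine B staining as a cytotoxicity measure; fitted for both signal gain and loss against DMSO baseline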
Procedure, shortened: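 Human keratinocyte and foreskin fibroblast co-culture exposed to chemical for 24 h. Total protein measured in parallel cultures by 0.1% sulforhodamine B staining after 10% TCA fixation, read at 560 nm; bidirectional fit relative to DMSO.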

[2] = read-out: TIMP metallopeptidase inhibitor 2 (TIMP2), TIMP2 (gene 7077); test: BSK_KF3CT_TIMP2: BioMAP Diversity Plus: KF3CT Assay for TIMP metallopeptidase inhibitor 2 (TIMP2) Biomarker Activity (AID 2283071); conditions: primary human keratinocytes with fibroblasts; actives raise or lower the signal
Procedure, shortened: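 Keratinocyte–fibroblast co-culture, 24 h exposure; TIMP-2 ELISA, DMSO-normalised bidirectional fit. Parallel SRB (0.1%, TCA-fixed, 560 nm) total-protein staining gauges cytotoxicity.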

[3] = read-out: Transforming growth factor beta 1 (TGFb1), TGFB1 (gene 7040); test: BSK_KF3CT_TGFb1: BioMAP Diversity Plus: KF3CT Assay for Transforming growth factor beta 1 (TGFb1) Biomarker Activity (AID 2283072); conditions: primary human keratinocytes with fibroblasts; actives raise or lower the signal
Procedure, shortened: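 Signal changes in either direction, relative to DMSO, define activity here. TGF-b1 is read by ELISA from a human keratinocyte-fibroblast co-culture 24 h post-dose.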

[4] = read-out: C-C motif chemokine 2 (Homo sapiens) (UniProt P13500); test: BSK_KF3CT_MCP1: BioMAP Diversity Plus: KF3CT Assay for Monocyte Chemoattractant Protein 1 (MCP1/CCL2) Biomarker Activity (AID 2283073); conditions: primary human keratinocytes with fibroblasts; actives raise or lower the signal
Procedure, shortened: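 ELISA readout of MCP-1 after 24 h chemical dosing of a human skin primary co-culture of keratinocytes and foreskin fibroblasts. Activity was fitted in both directions against DMSO.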

[5] = read-out: urokinase plasminogen activator (uPA), PLAU (gene 5328); test: BSK_KF3CT_uPA: BioMAP Diversity Plus: KF3CT Assay for urokinase plasminogen activator (uPA) Biomarker Activity (AID 2283075); conditions: primary human keratinocytes with fibroblasts; actives raise or lower the signal
Procedure, shortened: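 Primary human keratinocyte/foreskin fibroblast co-culture exposed to chemical; uPA measured by ELISA at 24 h. Bidirectional fit versus DMSO, with parallel SRB total-protein staining for cytotoxicity.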

CD40, CD40 (gene 958) [6] = test: BSK_LPS_CD40: BioMAP Diversity Plus: LPS Assay for CD40 Biomarker Activity (AID 2283076); conditions: primary human HUVEC with PBMC; actives raise or lower the signal
Procedure, shortened: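 Cells were dosed, incubated 24 h, then assayed for CD40 by ELISA. Gain or loss of signal was analysed relative to DMSO controls. The culture paired human umbilical vein endothelium with peripheral blood mononuclear cells.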

[7] = read-out: E-selectin (Homo sapiens) (UniProt P16581); test: BSK_LPS_Eselectin: BioMAP Diversity Plus: LPS Assay for Eselectin Biomarker Activity (AID 2283077); conditions: primary human HUVEC with PBMC; actives raise or lower the signal
Procedure, shortened: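 Primary human vascular co-culture (endothelium plus PBMC) was dosed with chemical, then E-selectin quantified by ELISA at 24 h. Endpoint values derive from bidirectional curve fitting relative to DMSO.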

[8] = read-out: Interleukin-8 (IL8), CXCL8 (gene 3576); test: BSK_LPS_IL8: BioMAP Diversity Plus: LPS Assay for Interleukin-8 (IL8) Biomarker Activity (AID 2283078); conditions: primary human HUVEC with PBMC; actives raise or lower the signal
Procedure, shortened: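 Readout is IL-8 by ELISA, taken 24 h after compounds were added to LPS-stimulated endothelial/PBMC co-cultures. Both increases and decreases relative to DMSO control were scored through bidirectional fitting.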

[9] = BSK_LPS_SRB: Viability Assessment in the BioMAP Diversity Plus: LPS Assay (AID 2283079); conditions: primary human HUVEC with PBMC;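 note: total protein by sulforhodamine B absorbance as a cytotoxicity measure; measured one day after compound addition; fitted in both directions against DMSO so loss or gain of signal counts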
Procedure, shortened: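 Readout is SRB absorbance at 560 nm (0.1% stain, TCA-fixed parallel cultures) as a total-protein cytotoxicity measure. Cells: primary human umbilical vein endothelium plus peripheral blood mononuclear cells, 24 h after chemical exposure; DMSO served as baseline.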

[10] = read-out: Interleukin-1 alpha (IL1a), IL1A (gene 3552); test: BSK_LPS_IL1a: BioMAP Diversity Plus: LPS Assay for Interleukin-1 alpha (IL1a) Biomarker Activity (AID 2283080); conditions: primary human HUVEC with PBMC; actives raise or lower the signal
Procedure, shortened: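 ELISA read-out of IL-1 alpha from a human primary vascular co-culture (endothelium plus PBMC) under LPS, sampled 24 hours post-dosing. Activity was fitted in both directions relative to DMSO controls.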

[11] = read-out: Monocyte Chemoattractant Protein-1 (MCP1), CCL2 (gene 6347); test: BSK_LPS_MCP1: BioMAP Diversity Plus: LPS Assay for Monocyte Chemoattractant Protein-1 (MCP1) Biomarker Activity (AID 2283081); conditions: primary human HUVEC with PBMC; actives raise or lower the signal;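 for AC50: secreted MCP-1 protein quantified by ELISA in culture supernatant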
Procedure, shortened: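 Human endothelial–PBMC co-cultures were dosed with chemical, then LPS-driven MCP-1 levels were quantified by ELISA at 24 h. Activity in either direction was fitted versus DMSO negative control.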

[12] = BSK_LPS_PGE2: BioMAP Diversity Plus: LPS Assay for Prostaglandin E2 (PGE2) Biomarker Activity (AID 2283082); conditions: primary human HUVEC with PBMC; actives raise or lower the signal;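 for AC50: secreted prostaglandin E2 measured by ELISA in LPS-stimulated co-culture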
Procedure, shortened: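 Endpoint derived from bidirectional curve fitting versus DMSO of ELISA-measured PGE2 in LPS-stimulated human primary vascular co-culture (HUVEC with PBMC) harvested at 24 h.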

[13] = read-out: Macrophage colony-stimulating factor (MCSF), CSF1 (gene 1435); test: BSK_LPS_MCSF: BioMAP Diversity Plus: LPS Assay for Macrophage colony-stimulating factor (MCSF) Biomarker Activity (AID 2283083); conditions: primary human HUVEC with PBMC; actives raise or lower the signal
Procedure, shortened: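 ELISA readout of M-CSF after 24 h compound exposure in a human endothelial/PBMC co-culture. Activity, in either direction, is fitted relative to DMSO vehicle.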

[14] = read-out: Tissue Factor, F3 (gene 2152); test: BSK_LPS_TissueFactor: BioMAP Diversity Plus: LPS Assay for Tissue Factor Biomarker Activity (AID 2283084); conditions: primary human HUVEC with PBMC; actives raise or lower the signal
Procedure, shortened: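 ELISA signal for cell-surface Tissue Factor (CD142) was read 24 h after compound dosing of an LPS-stimulated human endothelial–PBMC primary co-culture. Gain or loss of signal was scored relative to DMSO.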

[15] = read-out: Tumor necrosis factor (Homo sapiens) (UniProt P01375); test: BSK_LPS_TNFa: BioMAP Diversity Plus: LPS Assay for Tumour Necrosis Factor alpha (TNFa) Biomarker Activity (AID 2283085); conditions: primary human HUVEC with PBMC; actives raise or lower the signal;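 for AC50: TNFa protein level quantified by ELISA in the co-culture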
Procedure, shortened: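 Primary human vascular co-culture of HUVEC and PBMC; TNFa ELISA 24 h after treatment, analysed as increase or decrease relative to DMSO control.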

[16] = read-out: Vascular cell adhesion molecule 1 (VCAM1), VCAM1 (gene 7412); test: BSK_LPS_VCAM1: BioMAP Diversity Plus: LPS Assay for Vascular cell adhesion molecule 1 (VCAM1) Biomarker Activity (AID 2283086); conditions: primary human HUVEC with PBMC; actives raise or lower the signal
Procedure, shortened: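 Primary human vascular co-culture (umbilical vein endothelium plus PBMC) stimulated with LPS received chemical; 24 h later VCAM-1 was read by ELISA. Overt cytotoxicity was assessed by sulforhodamine B staining of parallel cultures at the same time point.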

CD38, CD38 (gene 952) = test: BSK_SAg_CD38: BioMAP Diversity Plus: SAg Assay for CD38 Biomarker Activity (AID 2283087); conditions: primary human HUVEC with PBMC; actives raise or lower the signal
Procedure, shortened: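 Fluorescence ELISA of cell-surface CD38 served as the read-out, with either increase or decrease fitted against DMSO controls. Cells were a human umbilical vein endothelium plus PBMC co-culture under SEB/TSST-1 stimulation, measured 24 h after dosing.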

CD40, CD40 (gene 958) [17] = test: BSK_SAg_CD40: BioMAP Diversity Plus: SAg Assay for CD40 Biomarker Activity (AID 2283088); conditions: primary human HUVEC with PBMC; actives raise or lower the signal
Procedure, shortened: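 Compounds were dosed onto a human primary endothelial–PBMC co-culture, and after 24 h CD40 was quantified by ELISA using a fluorescence signal. Activity in either direction was fitted relative to DMSO.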

[18] = read-out: Matrix Metallopeptidase 9 (MMP9), MMP9 (gene 4318); test: BSK_KF3CT_MMP9: BioMAP Diversity Plus: KF3CT Assay for Matrix Metallopeptidase 9 (MMP9) Biomarker Activity (AID 2283074); conditions: primary human keratinocytes with fibroblasts; actives raise or lower the signal
Procedure, shortened: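 Human keratinocyte and foreskin fibroblast co-culture exposed to chemicals for 24 h; MMP9 biomarker measured by ELISA, bidirectional fitting relative to DMSO; cytotoxicity tracked by SRB total protein staining in parallel cultures.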

Measured: AC50

Chain of Tumor necrosis factor (Homo sapiens) (P01375 whole entry, looked up): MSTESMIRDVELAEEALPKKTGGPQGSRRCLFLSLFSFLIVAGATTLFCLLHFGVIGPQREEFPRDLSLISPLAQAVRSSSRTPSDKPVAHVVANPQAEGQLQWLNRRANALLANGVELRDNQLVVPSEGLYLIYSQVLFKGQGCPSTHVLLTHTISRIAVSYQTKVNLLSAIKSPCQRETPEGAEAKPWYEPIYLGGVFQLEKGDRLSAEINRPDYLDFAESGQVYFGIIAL
Chain of E-selectin (Homo sapiens) (P16581 whole entry, looked up): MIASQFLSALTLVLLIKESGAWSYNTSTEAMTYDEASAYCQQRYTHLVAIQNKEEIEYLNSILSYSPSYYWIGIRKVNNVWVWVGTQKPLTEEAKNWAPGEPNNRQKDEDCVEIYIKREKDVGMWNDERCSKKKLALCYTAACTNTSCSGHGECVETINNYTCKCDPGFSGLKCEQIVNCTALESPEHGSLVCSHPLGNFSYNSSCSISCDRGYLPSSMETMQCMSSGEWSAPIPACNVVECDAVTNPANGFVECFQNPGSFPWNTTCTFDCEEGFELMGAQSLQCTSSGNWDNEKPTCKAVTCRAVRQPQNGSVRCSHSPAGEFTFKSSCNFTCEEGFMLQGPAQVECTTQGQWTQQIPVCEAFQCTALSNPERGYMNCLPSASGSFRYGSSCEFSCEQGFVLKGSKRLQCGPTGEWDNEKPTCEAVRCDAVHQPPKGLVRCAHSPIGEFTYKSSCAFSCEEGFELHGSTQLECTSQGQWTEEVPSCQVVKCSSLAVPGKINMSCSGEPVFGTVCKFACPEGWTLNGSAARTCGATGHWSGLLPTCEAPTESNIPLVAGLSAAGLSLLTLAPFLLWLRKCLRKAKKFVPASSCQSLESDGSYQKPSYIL

ClC(Cl)c1ccccc1
not listed: [18]
inactive: all other assays above

CC(C)Nc1ccc(Nc2ccccc2)cc1
active: [2] 28.9 µM | [3] 17.3 µM | [4] 33.3 µM | CD40, CD40 (gene 958) [6] 14 µM | [7] 12.9 µM | [8] 20 µM | [9] 15.8 µM | [10] 9.74 µM | [11] 10.1 µM | [12] 16.6 nM | [13] 8.91 µM | [14] 8.74 µM | [15] 12.7 µM | [16] 10.2 µM | CD38, CD38 (gene 952) 4.14 µM | CD40, CD40 (gene 958) [17] 13.1 µM

NC(=O)C(F)(F)C(F)(F)F
not listed: [3] | [5]
inactive: all other assays above

CCOC(=O)c1ccccc1C(=O)OCC
not listed: [5]
inactive: all other assays above

ClC1=C(Cl)C2(Cl)C3C(Cl)C(Cl)CC3C1(Cl)C2(Cl)Cl (centres undefined)
inactive: [4] | [12]
active: [1] 28.2 µM | [2] 26.8 µM | [3] 20 µM | [5] 27.9 µM | CD40, CD40 (gene 958) [6] 14.9 µM | [7] 30.4 µM | [8] 34 µM | [9] 29.9 µM | [10] 26 µM | [11] 33.2 µM | [13] 27.9 µM | [14] 31.5 µM | [15] 32.7 µM | [16] 29.2 µM | CD38, CD38 (gene 952) 29.7 µM | CD40, CD40 (gene 958) [17] 24.4 µM

COCCOCCO
active: [2] 0.148 µM | [4] 0.254 µM | [11] 27.5 µM
not listed: [5]
inactive: all other assays above

O=C(O)C(F)(F)OC(F)(F)C(F)(F)OC(F)(F)C(=O)O
not listed: [3] | [5] | [18]
inactive: all other assays above

COC(=O)C(F)(F)C(F)(F)OC(F)(C(F)(F)F)C(F)(F)OC(F)=C(F)F (centres undefined)
inactive: [1] | [2] | [4] | [5] | CD40, CD40 (gene 958) [6] | [7] | [8] | [9] | [10] | [11] | [12] | [13] | [14] | [15] | [16] | CD38, CD38 (gene 952) | CD40, CD40 (gene 958) [17]
active: CD38, CD38 (gene 952) 0.864 µM

CCOP(=S)(NC(C)C)Oc1ccccc1C(=O)OC(C)C (centres undefined)
active: [15] 4.8 µM
not listed: [18]
inactive: all other assays above

OCC(F)(F)OC(F)(F)C(F)(F)OC(F)(F)CO
not listed: [3]
inactive: all other assays above

O=P1(N(CCCl)CCCl)NCCCO1 (centres undefined)
not listed: [18]
inactive: all other assays above

CC(C)(C)c1ccc(O)cc1
active: [12] 3650 nM
not listed: [5] | [18]
inactive: all other assays above

C=CC(=O)OCC(F)(F)C(F)F
inactive: [1] | [2] | [4] | [5] | [9] | [11] | [13] | [14]
active: CD40, CD40 (gene 958) [6] 24 µM and 19.9 µM | [7] 45.9 µM and 47.4 µM | [8] 49 µM and 30 µM | [10] 40 µM and 35.4 µM | [11] 20.8 µM | [12] 39.4 µM and 31.6 µM | [13] 30 µM | [15] 54.6 µM and 54 µM | [16] 38 µM and 24.3 µM | CD38, CD38 (gene 952) 24.2 µM and 36.9 µM | CD40, CD40 (gene 958) [17] 37.2 µM and 35.3 µM

Reference: PubChem BioAssay (EPA / NIEHS)
